Most compounds without a hit are left out; they make up all but 1.6% or so of the library.
KCNQ2 block: blocks the rat KCNQ2 potassium channel; CHO-K1 KCNQ2, FluxOR thallium flux, 20 min; hits give low values; B-score at 10 µM; AID 2156; actives 1.1% (n = 310,000); O88943;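 active = fluorescence ratio B-score at most minus 3 library SDs, with starting brightness B-score within 2 library SDs, cut at about -5.5 in these data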
Target sequence (O88943 whole entry, looked up): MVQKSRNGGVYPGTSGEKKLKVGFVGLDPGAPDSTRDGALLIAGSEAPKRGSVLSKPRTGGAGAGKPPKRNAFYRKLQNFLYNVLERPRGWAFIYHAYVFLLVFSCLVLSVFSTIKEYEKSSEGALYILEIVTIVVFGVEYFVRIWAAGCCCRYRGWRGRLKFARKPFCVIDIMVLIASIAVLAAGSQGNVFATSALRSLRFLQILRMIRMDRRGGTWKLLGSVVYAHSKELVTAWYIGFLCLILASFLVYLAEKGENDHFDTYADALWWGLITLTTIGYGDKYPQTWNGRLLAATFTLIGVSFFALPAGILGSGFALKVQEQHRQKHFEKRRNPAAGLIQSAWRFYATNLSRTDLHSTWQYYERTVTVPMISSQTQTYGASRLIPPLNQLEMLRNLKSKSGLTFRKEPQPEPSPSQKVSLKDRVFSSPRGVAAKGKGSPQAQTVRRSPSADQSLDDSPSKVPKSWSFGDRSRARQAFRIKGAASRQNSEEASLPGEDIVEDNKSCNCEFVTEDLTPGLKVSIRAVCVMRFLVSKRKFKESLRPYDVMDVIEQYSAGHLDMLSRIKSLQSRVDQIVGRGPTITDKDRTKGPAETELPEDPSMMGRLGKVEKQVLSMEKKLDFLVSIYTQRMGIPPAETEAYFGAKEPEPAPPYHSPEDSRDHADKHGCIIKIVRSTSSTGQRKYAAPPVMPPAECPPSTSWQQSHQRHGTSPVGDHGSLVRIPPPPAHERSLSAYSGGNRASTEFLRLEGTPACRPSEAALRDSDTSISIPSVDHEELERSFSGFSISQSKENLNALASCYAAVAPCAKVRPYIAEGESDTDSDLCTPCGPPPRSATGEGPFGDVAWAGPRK
KCNQ2 enhance: KCNQ2 (rat) channel potentiation; O88943; CHO-K1 KCNQ2, FluxOR thallium flux fluorescence; hits give high values; B-score at 10 µM; actives 0.54% (n = 310,000); AID 2239;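 active = fluorescence ratio B-score at least 3 SD of library B-scores, with initial fluorescence B-score within 3 of them, cut at about 5.3 in these data; same plate scores as AID 2156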;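 also: B-score of peak minus minimum over baseline fluorescence ratio after K+ and Tl+ stimulus; positive B-score means potentiation of KCNQ2 with more thallium influx and brighter signal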
An asterisk follows results filed as active; i = inactive; . = no result given.

SMILES | KCNQ2 block | KCNQ2 enhance
Cc1ccc(C(=O)N/C(=C\c2cn(C)c3ccccc23)C(=O)N2CCOCC2)cc1 | -6.28* | -6.28
O=C(O)c1cc(S(=O)(=O)NC(Cc2c[nH]c3ccccc23)C(=O)O)ccc1Cl (stereo not drawn) | i | .
CCOc1ccccc1N1CCN(C(=O)c2ccc3c(c2)OCO3)CC1 | i | .
COc1ccc(CN(C)CC2CCCN(CCc3ccc(Cl)cc3)C2)cc1OC (stereo not drawn) | i | .
CCCc1cc(C(=O)Nc2cc(OC)c(Cl)cc2OC)no1 | i | 0.12
Cc1noc(N)c1C1(O)C(=O)Nc2c(Cl)cc(Cl)cc21 (stereo not drawn) | i | 0.91
Cc1cc(Br)ccc1OCC(=O)N(Cc1nc(-c2ccccc2)no1)C(C)C | -5.95* | -5.95
CC1CC1C(=O)N1CCN(S(=O)(=O)c2cccc(F)c2)CC1 (stereo not drawn) | i | .
CCN(Cc1ccccc1)C(c1ccc(C)cc1)c1nnnn1C(C)(C)C (stereo not drawn) | -10.5* | -10.5
O=C(Nc1ccc([N+](=O)[O-])cn1)c1cc(-c2cccc(Cl)c2)nc2ccccc12 | -5.58* | -5.58
C/C(=N\NC(=O)COc1ccccc1-c1ccccc1)c1ccccn1 | i | .
Cn1c(=O)c2c(nc(CN3CCN(C(c4ccccc4)c4ccccc4)CC3)n2CCCO)n(C)c1=O | i | .
CCOc1ccccc1NC(=O)C(OC(=O)c1ccc(CC)cc1)c1ccccc1 (stereo not drawn) | -6.43* | -6.43
CCOc1ccc(N2CC(C(=O)NCCc3ccc(F)cc3)CC2=O)cc1 (stereo not drawn) | i | .
O=C(Nc1ccc2c(c1)OCCO2)c1cc2sccc2n1Cc1ccc(F)cc1 | -6.14* | -6.14
Cc1cc(Br)c(NC(=O)CCl)c(Br)c1 | i | 6*
CN1C(=O)CSC1=NC12CC3CC(CC(C3)C1)C2 | i | .
CCc1cc2c(nc1CC)CCN(CC/C(C)=N/OC[C@H]1O[C@H](c3ccccc3)C=C[C@@H]1Oc1ccc(OC)cc1)C2 | i | .
Cc1oc2cc3oc(=O)c(CCC(=O)N(C)CC(=O)O)c(C)c3cc2c1C | i | 0.94
COc1ccc(C(CNC(=O)C(C)Oc2ccc(Br)cc2)N2CCCC2)cc1 (stereo not drawn) | i | 0.51
CCOC(=O)COc1nc(-c2ccccc2)cc(-c2ccco2)c1C#N | i | 2.44
Cc1[nH]c(C)c(S(=O)(=O)NCc2ccc(N(C)C)cc2)c1C(=O)N1CCCC1 | i | 1.65
N/C(=N\OC(=O)CC1CCCCC1)c1cccc([N+](=O)[O-])c1 | i | 10.4*
CCOC(=O)C1CCN(C(=O)c2ccc3c(=O)n4nc(Nc5cc(C)ccc5C)sc4nc3c2)CC1 | -5.83* | -5.83
Nn1c(-c2ccccc2)nc2cc(Cl)ccc2c1=O | i | .
SMILES | KCNQ2 block | KCNQ2 enhance
COCCn1cc(C(=O)N2CCC(C)CC2)c2c3ccccc3n(C)c2c1=O | -5.66* | -5.66
CSc1ccc(/C=C(\NC(=O)c2ccco2)C(=O)N2CCCCC2)cc1 | i | .
OCCC1CCCCN1CC(O)COCc1ccc(Cl)cc1 (stereo not drawn) | i | 1.76
CC(C)(c1ccccc1)c1ccc(OCC(O)CNC2CCN(Cc3ccccc3)CC2)cc1 (stereo not drawn) | -8.26* | -8.26
O=C(c1cc(C(=O)N2CCOCC2)c2nc3ccccc3n2c1)c1ccccc1O | i | .
CCN(CC(=O)Nc1ccc2c(c1)OCCO2)C(=O)c1ccc(C(F)(F)F)cc1 | i | 0.55
CCN(CC)CCNc1ncnc2c1sc1nc(N3CCCC3)c3c(c12)CC(C)(C)OC3 | i | 5.84*
O=C(NCC1CCCO1)c1cc2c([nH]c3ccccc32)c(-c2cccc(Br)c2)n1 (stereo not drawn) | -6.43* | -6.43
Cc1cc(C)c(NC(=O)C2CCCCN2C)c(C)c1 (stereo not drawn) | i | .
COc1cccc(-c2cc(C(=O)Nc3cccnc3)c3ccccc3n2)c1 | i | .
Cc1cccc(OCc2nnc(SCC(=O)N3c4ccccc4CC3C)n2C)c1C (stereo not drawn) | -6.03* | -6.03
CCNc1nc(SC(C)C(=O)Nc2ccccc2)nc(N2CCOCC2)n1 (stereo not drawn) | i | 0.37
Nc1c(C(=O)c2ccccc2)sc2snc(SCC(=O)c3ccccc3)c12 | -5.95* | -5.95
CN1/C(=C\C(=O)COC(=O)c2ccc(O)cc2)C(C)(C)c2ccccc21 | -6.21* | -6.21
O=C(CN1C(=O)CC(c2ccccc2)=Nc2ccccc21)NCc1ccccc1 | -5.57* | -5.57
Nc1ccc(/C=C/C(=O)c2cccs2)cc1 | -6.86* | -6.86
Cc1cc(Oc2ccc(-c3ccccc3)cc2)nc(N2CCOCC2)n1 | i | .
CCCCNc1c(-c2cccc(-c3cc(C(C)=O)cs3)c2)nc2ccc(C)cn12 | i | .
O=C(NNC(=S)NCc1ccccc1)c1ccc(Br)o1 | i | .
CCn1c(C(=O)OC)cc2c1ccn2-c1ccc(F)cc1 | i | .
Cc1cc(C)c(NC(=O)Nc2ccccc2)c(Cl)c1 | i | 5.29*
O=C(c1ccc(CS(=O)c2ccccc2Cl)o1)N1CCN(c2ccccc2)CC1 (stereo not drawn) | i | .
COc1ccccc1C(=O)NNC(=O)C(=O)NC(C)(C)C | i | 3.82
COc1ccc(CCNC(=O)C2CCCN(S(=O)(=O)c3ccccc3)C2)cc1 (stereo not drawn) | i | 1.01
CC(Sc1nnc(-c2ccc(Cl)cc2Cl)n1Cc1ccccc1)C(=O)Nc1nccs1 (stereo not drawn) | i | .
SMILES | KCNQ2 block | KCNQ2 enhance
Cc1ccc(CC(=O)Nc2nccs2)cc1C | i | 0.36
CC[C@@H]1CC=C[C@H]2[C@H]1C(=O)N(Cc1ccccc1)[C@H]2c1ccoc1 | -6.18* | -6.18
O=C(Cn1ccc2ccccc2c1=O)NCC(=O)N1CCN(c2ccc(F)cc2)CC1 | i | 0.04
Cc1cc(C)c2c(=O)n(CC(=O)NC3CCCC3)sc2n1 | i | 4.15
NC(=NC(=O)c1ccc(Cl)cc1)N1N=CCC1c1ccccc1 (stereo not drawn) | i | .
CCc1nc(N2CCC(C)CC2)c2oc3ccccc3c2n1 | -5.87* | -5.87
O=c1cc(N2CCCCC2)c(-c2ccccc2)nn1Cc1ccccc1Cl | i | .
CCOC(=O)/C(=C\c1cccnc1)C(=O)c1cc(C(C)=O)c(Nc2ccccc2)s1 | i | .
COc1ccc(S(=O)(=O)N2CCOC2CNC(=O)C(=O)NCc2ccccc2Cl)cc1 (stereo not drawn) | i | .
COC(=O)c1cn(NC(=O)Cc2cccc(C(F)(F)F)c2)c(=O)c2ccccc12 | i | 3.5
Cc1cc(C)c(C2=Nn3c(C)nnc3SC2C)cc1C (stereo not drawn) | i | .
CC(C)C(=O)N1CCN(c2ccccc2NC(=O)c2ccco2)CC1 | i | 0.02
CCCCCCCCN1[C@@H](CC(=O)OC)c2cc(F)ccc2S1(=O)=O | -6.04* | -6.04
COc1ccc(C2NC(=O)NC(c3ccccc3)=C2c2nc3ccccc3s2)cc1 (stereo not drawn) | i | 2.04
O=C(COc1ccc(Cl)cc1)NCCNC(=O)c1ccccn1 | i | .
COC(=O)C(Cc1ccc(OC(=O)c2ccccc2Cl)cc1)N1Cc2ccccc2C1=O (stereo not drawn) | i | .
COc1ccccc1NC(=O)/C(=C/c1cccc([N+](=O)[O-])c1)c1ccccc1 | -5.98* | -5.98
COc1ccccc1CNC(=O)CCNS(=O)(=O)c1ccc2c(c1)CC(C)N2C(C)=O (stereo not drawn) | i | 1.43
O=C(N1CCC(n2nc(-c3ccccc3)oc2=O)CC1)C1(c2ccc(Cl)cc2)CC1 | -8.22* | -8.22
C/C(CC(=O)Nc1cccc(Br)c1)=N\NC(=O)c1ccc(O)cc1O | i | .
